Screening results from PubChem BioAssay.
Hits are enriched below; roughly 2.6% of the tested compounds scored in any of these assays.
uPA surface inh: cell surface uPA generation inhibition | Potency, µM (highest dose often 38.3 µM), for inactives: top-dose activity change, negative = inhibition, usual class: inhibitors | AID 540303 | cell surface uPA generation assay, qHTS | 330,000 compounds, 0.31% hits; active = well fitted inhibition curve with a large enough effect; inconclusive = small, poorly fitted or top-dose-only effect; inactive = no such curve, though single readings can be large or run the other way; tested in mouse RAW 264.7 cells; note: potency is the fitted concentration of half-maximal effect; % is set by controls: 0 for no effect and ±100 for the full control effect; nearly all actives have a fitted effect of over 55% in size
Giardia killer: kills Giardia lamblia. Giardia lamblia trophozoite viability. activity change, % at 7.66 µM, hits read low. 340,000 compounds, 0.15% hits. AID 540267; in the data active = activity change below about -80%; inconclusive = between about -30% and that limit;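 note: parasites exposed to compound for two days anaerobically before the ATP read; % is set by controls: 0 for no effect and ±100 for the full control effect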
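Each well holds 100 Giardia trophozoites and compound. After two days (48 hrs) at 37 deg C in anaerobic conditions, ATP is quantified by luminescence.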
ATXN viability: reduces viability in counter-screen for ATXN expression inhibitors; Potency, µM (titrated, usually from 56.7 µM), most hits filed as cytotoxic; AID 651635; S2 cells (HEK-293 line with an ATXN2-luciferase reporter) viability, CellTiter-Fluor protease fluorescence, 24 h; 400,000 compounds, 0.49% hits; note: potency is the fitted concentration of half-maximal effect; nearly all actives have a fitted effect of over 40% in size
HepG2 tox: kills HepG2 cells in TGF-b inhibitor counter-screen; HepG2 CAGA-GFP viability, ATP luminescence, 18 h; Potency, µM (series often up to 46.1 µM), for the others: at the top dose activity change, negative = cytotoxicity, hits mostly cytotoxic; 410,000 compounds, 0.76% hits; note: potency is the fitted concentration of half-maximal effect
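HepG2 CAGA-GFP cells (1000/well, DMEM with 1% FBS) received compound, then TGF-beta at 500 pg/mL final, and were incubated 18 hours at 37 degrees C. Viability was read by CellTiter-Glo luminescence. Media-only wells were set as complete cell-killing and DMSO as no toxicity.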
TGFb SMAD3 inh: blocks TGF-b signaling. HepG2 CAGA-GFP TGF-b/SMAD3 reporter, GFP fluorescence, 18 h; TGF-beta stimulated, 500 pg/mL final. 410,000 compounds, 1.2% hits. Potency, µM (series often up to 46.1 µM), for inactives: at the top dose activity, negative = inhibition, usual class: inhibitors; note: potency is the fitted concentration of half-maximal effect; % is set by controls: 0 for no effect and ±100 for the full control effect; nearly all actives have a fitted effect of over 65% in size
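Cell-based qHTS in HEPG2 carrying a CAGA-GFP Smad reporter; compounds added before 500 pg/mL final TGF-beta, 18 h incubation at 37 degrees C, GFP fluorescence quantified per cell by imaging cytometry.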
ATXN2 expr inh: inhibitors of ATXN2 expression; HEK-293 ATXN2-luciferase reporter, luminescence, 24 h; Potency, µM (top dose mostly 57 µM), without a hit: top-dose activity change, negative = inhibition, hits mostly inhibitors; 360,000 compounds, 0.72% hits; note: potency is the fitted concentration of half-maximal effect; % is set by controls: 0 for no effect and ±100 for the full control effect; nearly all actives have a fitted effect of over 55% in size
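ATXN2-luciferase reporter cells (luciferase flanked by upstream and downstream ATXN2 gene portions) were treated 24 h at 37 °C with compounds at up to 57 uM. SteadyGlo luminescence gave expression; GF-AFC fluorescence gave viability.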
The depositor's hits bear a star; i = inactive; ? = inconclusive; · = no result shown; ! = a repeat was not active. Unless noted, calls come from the whole dose curve; as a rule, active = well fitted curve in the direction sought with a large enough effect; inconclusive = small, poorly fitted or top-dose-only effect, or another doubt; inactive = no such curve, though single readings can be large; an effect the other way counts as inactive or inconclusive.

SMILES	uPA surface inh	Giardia killer	ATXN viability	HepG2 tox	TGFb SMAD3 inh	ATXN2 expr inh
CCCS(=O)(=O)c1ncc(Cl)c(C(=O)N(Cc2ccccc2)Cc2ccco2)n1	·	11.0	·	3.98µM*	8.91µM*	·
Cc1ccc(-n2nc3c(=O)n(CCCC(=O)NCCN4CCN(C)CC4)nc(C)c3c2C)cc1	3.8%	5.1	i	-2.4%	-1.9%	-1.1%
CCCCCCCCCCCCOCCO	·	·	i	·	·	15.0%
Cc1[nH]n(-c2ccccc2)c(=O)c1N=Nc1nccs1	·	-4.7	·	-26.9%	?	22.4µM*
O=C(CCl)Nc1cccc(Oc2ccccc2)c1	-9.2%	-0.2	·	-91.8%	8.91µM*	9.47µM*
C=C(C)c1cccc(C(C)(C)NC(=O)Nc2ccc(C)cn2)c1	0.7%	-4.4	i	-4.3%	?	-18.6%
COc1ccc(F)cc1-c1cc(C(=O)Nc2ccc(C)c(NS(C)(=O)=O)c2)[nH]n1	·	·	3.55µM*	-27.6%	36.8%	25.1µM*
O=C(Nc1nnc(S(=O)(=O)N2CCc3ccccc32)s1)c1ccccc1	·	·	i	-39.4%	?	10.0%
COc1ccc(C2C=C3CNS(=O)(=O)C3CC2OC(=O)c2ccc(Cl)cc2)cc1 (stereo not given)	·	32.7	·	-102.6%	?	·
O=C(Nc1cccc2c(=O)cc(-c3nn[nH]n3)oc12)c1ccc(OCCCCc2ccccc2)cc1	·	·	i	·	·	31.1%
O=C(N=Nc1c(O)[nH]c2ccc(Br)cc12)c1cc(-c2cccs2)nc2ccccc12	2.1%	-21.1	10µM*	-39.7%	-3.5%	11.2µM*
Cc1nn(CC(O)CN2c3ccccc3Sc3ccccc32)c(C)c1Br (stereo not given)	7.1%	-18.3	i	-120.9%	12.6µM*	0.2%
Cc1c(Cl)cccc1-n1ncc(C(=O)N2CCOCC2)c1C1CCN(C(=O)OC(C)(C)C)CC1	·	·	i	0.9%	-0.4%	1.2%
CCC(C)c1ccccc1OCCn1c(CCNC(=O)C2CCCCC2)nc2ccccc21 (stereo not given)	·	-14.2	·	-0.5%	7.4%	·
Cc1cc(CNC(=O)CCN2Cc3cc(Cl)ccc3OC(C)C2)nn1C (stereo not given)	·	·	i	·	·	·
COC(=O)c1sc(NC(=O)c2ccc(C)o2)nc1C	-10.5%	-5.1	i	-46.3%	-30.4%	32.8%
O=C(Nc1ccc2oc(-c3ccncc3)nc2c1)c1cccs1	2.6%	-2.2	i	-5.0%	0.7%	-7.7%
COc1ccc2[nH]c(-c3cccc(F)c3)cc(=O)c2c1	0.355µM*	-9.1	i	-0.4%	?	15.8%
O=C1/C(=C\c2ccc(Cl)c(Cl)c2)CN(C(=O)CCN2CCOCC2)C/C1=C/c1ccc(Cl)c(Cl)c1	-12.1%	?	6.7µM*	15.8µM*	2.82µM*	6.7µM*
C[C@@H](NC(=O)c1coc(=O)c(Br)c1)c1ccccc1	-8.8%	19.3	?	12.6µM*	?	?
Cc1ccc(Cl)cc1N1CCN(C(=O)c2c(C)oc3ncnc(N4CCCCC4)c23)CC1	·	·	?	-66.0%	?	28.2µM*
CC(=O)OC[C@@H]1CN(Cc2ccccc2)C[C@H](n2cnc3c(Nc4ccccc4)ncnc32)O1	·	·	i	15.8µM*	-29.5%	7.6%
O=C(NCc1nnc2n1CCN(Cc1cc3c(cc1Cl)OCO3)CC2)c1cccc(F)c1	·	·	i	·	·	·
Cc1ccccc1C(=O)N1CCC(c2nc3ccccc3s2)CC1	·	·	?	-21.2%	?	?
CCOc1ccc(S(=O)(=O)NCCC(=O)NCCOc2ccccc2)cc1	-0.5%	24.2	i	3.7%	-8.5%	-10.1%
SMILES	uPA surface inh	Giardia killer	ATXN viability	HepG2 tox	TGFb SMAD3 inh	ATXN2 expr inh
COc1cc(NCc2ccc3nc(N)nc(N)c3c2C)cc(OC)c1OC	·	·	?	·	·	3.55µM*!
COc1cc(CNC(=O)Nc2nc(C(N)Cc3ccc(Cl)cc3)cs2)cc(OC)c1OC (stereo not given)	·	·	25.1µM*	17.8µM*	?	?
CN(C)c1ccc(C=O)c(Cl)c1	·	·	·	-0.7%	-24.6%	·
CC(=O)O[C@@H]1[C@@H](O)[C@@H](O)[C@H](Oc2c(-c3ccc(O)cc3)oc3c(CC=C(C)C)c(O)cc(O)c3c2=O)O[C@H]1C	9.5%	14.8	?	-71.9%	?	?
CCOC(=O)/C=C/S(=O)(=O)c1ccc(NC(C)=O)cc1	-14.3%	-11.0	?	2µM*	?	?
Cc1cc2nccc(C)c2cc1C	·	·	·	1.9%	-12.6%	·
Cc1nc2sccn2c1CN1Cc2ccccc2OC(c2ccccc2F)C1 (stereo not given)	·	·	i	·	·	·
O=C(CCl)c1ccc2c(c1)CCCC2	·	·	·	-28.2%	4.1%	·
c1ccc2c(Oc3nc(Nc4ccc(N5CCOCC5)cc4)c4ncn(C5CCCCC5)c4n3)cccc2c1	·	·	·	·	·	-16.5%
CC(C)(CC(=O)NCc1ccc(Cl)cc1Cl)CC1=NS(=O)(=O)c2ccccc2N1	·	·	i	-51.0%	?	25.1µM*
CN(C)c1ccc(/C=C/c2c(Br)cnc3ccccc23)cc1	·	·	·	-12.4%	1.3%	·
C=C1C(=C/C=C2\CCC[C@]3(C)[C@@H]([C@H](C)/C=C/[C@@H](O)C4CC4)CC[C@@H]23)C[C@@H](O)C[C@@H]1O	·	·	i	·	·	?
CCOC(=O)C1(Cc2cccc(OC)c2)CCN(Cc2ccccc2)CC1	-2.6%	-12.5	i	-5.4%	-5.3%	-28.9%
C(=C\c1ccnc2ccccc12)/c1ccc(N2CCNCC2)cc1	·	·	·	-48.7%	?	·
CCc1cccc(NC(=O)CN(c2ccc(C)cc2)S(=O)(=O)c2c(C)noc2C)c1	-5.9%	16.0	i	-37.6%	?	·
CCC(Sc1nc(=O)cc(N)n1-c1ccccc1)C(=O)Nc1cc(C)on1 (stereo not given)	5.1%	-6.1	i	-6.3%	-5.4%	4.7%
COc1ccc(C#Cc2ccc(C3=CC(=O)CC(C)(C)C3=O)cc2)cc1	·	·	?	-30.8%	-4.4%	-17.4%
CCOC(=O)C(=O)Cc1cccnn1	1.6%	-8.5	i	5.2%	-8.6%	-6.1%
O=c1cc(-c2c(F)c(F)c(F)c(F)c2F)oc2ccccc12	?	-19.7	?	-60.7%	-5.5%	22.4µM*
Cc1ccc2nc(C3CCCCC3)c(CC(C)(C)C)n2c1	·	·	22.4µM*	-25.0%	?	-32.1%
CC(C)c1ccccc1NC(=O)Nc1nc(C(N)Cc2ccc(C(F)(F)F)cc2)cs1 (stereo not given)	·	·	·	8.91µM*	11.2µM*	?
C=CCNc1nc(NCc2ccc(NC(C)=O)cc2)c2sc(-c3ccccc3)cc2n1	·	·	31.6µM*	11.2µM*	?	?
Cc1cc(OCC(=O)NCCc2nc3ccccc3[nH]2)cc(C)c1Cl	·	·	·	-44.5%	20µM*	·
COC(=O)C(NS(N)(=O)=O)C(C)C (stereo not given)	·	-0.1	·	-19.4%	-20.6%	·
CC1=Nc2cc(C(=O)NCCc3ccccc3)ccc2Sc2c(C)ccc(C)c21	·	·	?	-19.1%	6.31µM*	-18.2%
O=C1/C(=C/c2ccncc2)CCC/C1=C\c1ccncc1	-14.9%	?	?	12.6µM*	3.16µM*	14.1µM*
